Bioassay records (PubChem BioAssay)
The list is not random: actives were taken first. Their share in the collection is about 22%.
CYP2C9 act = human CYP2C9 activators, primary screen, biochemical, luminescence | Cytochrome P450 2C9 (Homo sapiens), P11712 | recombinant CYP2C9, luciferin-H conversion; active compounds read high; factor 1 = untreated enzyme, 0 = blocked | activation factor at 5 µM | 96,000 tested, 1.4% active;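 active = activation factor of 2 or more for CYP2C9 at a 5 µM dose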;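 also: 0 = sulfaphenazole-blocked wells and 1 = vehicle-only wells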
cytoskel mod = modifiers of F-actin cytoskeleton organization, primary screen, imaging, HUVEC, phalloidin staining, high-content imaging; 91,000 tested, 0.18% active; AID 836, 2007; HUVEC TNFa F-actin phalloidin imaging; inhibition, % at 2 µM;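 active = inhibition above the batch mean plus 3 SD and confirmed as a hit by visual image inspection, cut at about 30% in these data, passing the limit was not always enough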
CYP2C9 inhib = blockers of cytochrome P450 2C9 activity – biochemical, luminescence, ADME assay, primary screen; 96,000 tested, 20% active; inhibition, % at 5 µM; AID 777, 2007; CYP2C9 Supersomes, luciferin-H conversion;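 active = blocking of liver enzyme CYP2C9 beyond about 50% at 5 µM, limit read from the data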
CYP2C19 inhib = blockers of cytochrome P450 2C19 activity – biochemical, luminescence, ADME assay, primary screen. CYP2C19 Supersomes, luciferin-H EGE luminescence, 30 min. inhibition, % at 5 µM. 96,000 tested, 21% active. AID 778, 2007;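 active = CYP2C19 inhibition above a set limit at 5 µM in the primary screen, cut at about 50% in these data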;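 also: plate controls were negative control wells for no effect and 2.5 mM tranylcypromine positive control for full effect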
Target sequence (P33261 whole entry, looked up): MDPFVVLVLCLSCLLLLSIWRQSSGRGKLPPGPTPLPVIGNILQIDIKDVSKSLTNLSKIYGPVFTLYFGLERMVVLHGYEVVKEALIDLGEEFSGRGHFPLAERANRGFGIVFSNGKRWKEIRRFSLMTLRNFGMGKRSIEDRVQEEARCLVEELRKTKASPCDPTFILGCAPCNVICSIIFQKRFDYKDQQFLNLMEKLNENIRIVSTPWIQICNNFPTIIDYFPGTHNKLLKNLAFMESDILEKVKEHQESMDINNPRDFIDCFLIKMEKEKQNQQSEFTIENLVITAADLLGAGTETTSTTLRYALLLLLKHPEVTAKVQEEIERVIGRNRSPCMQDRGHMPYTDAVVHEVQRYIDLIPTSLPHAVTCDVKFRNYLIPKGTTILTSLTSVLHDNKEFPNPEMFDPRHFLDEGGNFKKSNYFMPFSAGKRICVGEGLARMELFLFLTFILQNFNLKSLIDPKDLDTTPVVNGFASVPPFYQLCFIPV
CYP2C19 act = human CYP2C19 activators, primary screen, biochemical, luminescence. Cytochrome P450 2C19 (Homo sapiens), P33261. recombinant CYP2C19, luciferin-H EGE luminescence; active compounds read high; 0 = fully inhibited enzyme, 1 = untreated enzyme. 96,000 tested, under 10 active. AID 1025, 2008. activation factor at 5 µM;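 active = activation factor of at least 2 at 5 µM in the primary screen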;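 also: 0 = wells with 2.5 mM tranylcypromine and 1 = vehicle-only wells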
E-sel TNF inh = E-selectin induction blockers in HUVEC – imaging, immunofluorescence, high content, primary screen; HUVEC TNFa-induced E-selectin immunofluorescence; inhibition, % at 2 µM; 120,000 tested, 0.71% active;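 active = inhibition above the batch mean plus 3 SD, and confirmed as a hit on visual image review, cut at about 43% in these data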;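 also: 0% = TNF-stimulated DMSO wells and 100% = unstimulated control wells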
An asterisk follows results filed as active; x = no result shown.

SMILES	CYP2C9 act	cytoskel mod	CYP2C9 inhib	CYP2C19 inhib	CYP2C19 act	E-sel TNF inh
CCn1cc(C2=NOC(C(=O)Nc3ccc4c(c3)OCO4)C2)c(C)n1 (stereo not drawn)	0.6	0.3	44.6	-3.6	1	x
Cn1c(CN2CCCCC2)nc2cc(NC(=O)c3cccs3)ccc21	0.1	-11.4	87.0*	98.6*	0	2.0
COc1ccc(S(=O)(=O)N2CCC(C(=O)NCCC3=CCCCC3)CC2)cc1C	0.9	14.6	8.9	37.8	0.6	-10.6
CC(NC(=O)C1CCN(S(=O)(=O)c2cnc[nH]2)CC1)c1ccccc1 (stereo not drawn)	x	x	x	x	x	-46.5
COc1ccccc1NC(=O)CSc1nnc(CC(=O)Nc2ccccc2)n1C	1.5	14.0	-49.7	25.4	0.7	-47.5
CCCn1c(NCc2ccc(C)o2)nc2ccccc21	1	x	0.0	25.5	0.7	-17.2
O=C(CSc1ncnc2c1cnn2Cc1ccccc1)Nc1ccc2c(c1)OCCO2	0.5	-5.8	54.7*	57.6*	0.4	-33.0
CCCNC(=O)C(=O)NCC1CCCN1CC (stereo not drawn)	x	x	x	x	x	-10.2
Cc1cc(C)n(C(=O)CN2C(=O)COc3ccccc32)n1	0.4	x	56.9*	80.0*	0.2	-22.1
CCc1nnc(NC(=O)CSc2nnc(-c3ccco3)n2C)s1	0.9	0.4	12.2	8.8	0.9	-11.2
OC1(c2cn(Cc3ccccc3)nn2)CCCCC1	1.1	17.8	-5.0	10.0	0.9	56.2
CC(=O)N1CCc2cc(Br)cc(S(=O)(=O)N3CCCCCC3)c21	1.4	18.4	-40.9	36.8	0.6	x
CCOc1ccc(NC(=O)c2cccc3c2C(=O)N(Cc2cccnc2)C3)cc1	0.2	x	77.0*	20.0	0.8	x
CCN(CC)S(=O)(=O)c1cccc(-c2nnc(SCC(=O)NC3CCCCCC3)n2N)c1	0.4	x	59.8*	57.3*	0.4	4.8
CCC(=O)N1CCc2cc(S(=O)(=O)NC(Cc3ccccc3)C(=O)NC3CCCCC3)ccc21 (stereo not drawn)	x	x	x	x	x	-9.2
CCOC(=O)N1CCC(NC(=O)c2ccc3c(Cl)c4c(nc3c2)CCCC4)CC1	x	x	x	x	x	24.2
Cc1nnc(SCC(=O)Nc2sc3c(c2C(N)=O)CCCC3)[nH]c1=O	0.3	-11.8	68.8*	1.4	1	x
Cc1ccc(NC(=S)NNC(=O)c2ccco2)cc1	1	-16.3	0.3	9.2	0.9	-7.7
Cc1cc(C(=O)Cn2cncn2)c(C)n1CCc1ccc(F)cc1	0.3	7.5	67.2*	98.7*	0	-14.9
CC(C)(C)c1cc(C(=O)O)nn1-c1ccccc1	1	-11.4	4.0	-0.3	1	-10.6
O=C(CCCSc1nc(-c2ccco2)cc(C(F)(F)F)n1)Nc1ccc2c(c1)OCO2	0.2	7.6	78.9*	48.4	0.5	x
CCCCC(=O)Nc1nc(C)c(-c2csc(Nc3cc(OC)ccc3OC)n2)s1	0.2	-6.8	79.0*	10.3	0.9	1.2
CCOC(=O)c1c(C)c(C(=O)N(C)C2CCCCC2)c(C)n1C	0.5	x	47.6	53.6*	0.5	-17.5
O=C(O)CSc1nnc(SCc2cccc3ccccc23)s1	0.5	x	45.5	-4.1	1	-3.0
CCN(CC)Cc1c(O)ccc2c(-c3ccccc3)cc(=O)oc12	1.1	-25.5	-9.9	9.7	0.9	19.6
SMILES	CYP2C9 act	cytoskel mod	CYP2C9 inhib	CYP2C19 inhib	CYP2C19 act	E-sel TNF inh
CCC(C)C(=O)Nc1nc(C)c(-c2csc(Nc3cc(OC)ccc3OC)n2)s1 (stereo not drawn)	0.3	-21.5	74.7*	20.6	0.8	-10.7
Cn1nnc(NC(=O)C(c2ccccc2)c2ccccc2)n1	0.2	8.3	84.4*	41.0	0.6	-6.5
COc1ccc(-n2c(SC3CCOC3=O)nc3ccccc32)cc1 (stereo not drawn)	0.6	3.1	40.7	50.9*	0.5	x
CCOC(=O)Cn1c(N2CCCCCC2)nc2c1c(=O)[nH]c(=O)n2C	0.9	37.7	5.2	-0.8	1	-36.5
Cn1c(C(=O)OC(C(=O)NC2CCCC2)c2ccncc2)cc2sccc21 (stereo not drawn)	0.3	-2.3	71.7*	94.8*	0.1	8.9
C=CCn1c(SC(C)CC)nc(O)cc1=O (stereo not drawn)	0.7	-5.2	26.5	98.5*	0	-18.9
CCCOc1ccc2c3c(c(=O)oc2c1)CCCC3	0.7	19.9	33.2	58.7*	0.4	5.5
CC(NC(=O)c1cccnc1)C(c1cccs1)N1CCN(C)CC1 (stereo not drawn)	1	0.5	1.2	9.0	0.9	x
Cn1ncc(N=Cc2ccccc2)c1C(N)=O	0.7	7.0	27.7	-0.6	1	5.9
O=C(Cn1cc([N+](=O)[O-])cn1)Nc1ccc(Cn2cc(Br)cn2)cc1	x	x	x	x	x	-4.6
CCOC(=O)C(Cc1ccccc1)C(=O)Nc1nccs1 (stereo not drawn)	0.6	-6.1	35.6	24.6	0.8	-20.1
CCN(CC)c1ccc(NC(=O)CCNC(=O)c2ccco2)cc1	x	x	x	x	x	-24.4
CCN(C(C)=O)c1nnc(CSc2nc3ccccc3s2)s1	1	-4.7	1.6	88.4*	0.1	-18.6
COC(=O)c1ccccc1NC(=O)CSc1nnc(-c2ccncc2)o1	0.6	x	39.1	68.0*	0.3	-46.6
COc1ccc(Nc2nnc(SCc3cc([N+](=O)[O-])cc4c3OCOC4)s2)cc1	0.1	-5.0	93.5*	37.3	0.6	-28.1
CCOCCCNC(=O)CCCC1=NS(=O)(=O)c2ccccc2N1	x	x	x	x	x	-23.9
Cc1cc(C)n2nc(CCc3nc4nc(C)cc(C)n4n3)nc2n1	1.1	x	-14.0	-14.4	1.1	x
Cc1onc(-c2ccccc2Cl)c1C(=O)NCc1ccccn1	0.9	0.4	8.3	46.6	0.5	-1.4
Cc1c(Br)cc(C(=O)NCc2ccco2)c(C)c1C	2.7*	x	-168.0	77.0*	0.2	1.8
COc1cccc(Nc2nc(-c3sc(N)nc3C)cs2)c1	0.3	49.4	74.4*	59.4*	0.4	-9.1
CNC(=O)/C(C#N)=C/c1ccc(-c2ccccc2[N+](=O)[O-])o1	x	x	x	x	x	-6.9
O=C(CN1CCN(CCC(=O)Nc2ccccc2F)CC1)Nc1ccc(F)cc1	0.4	x	63.7*	15.4	0.8	-45.3
N#Cc1c(Nc2ccccc2)c(C=NCCN2CCOCC2)c[nH]c1=O	0.9	x	14.2	73.2*	0.3	-32.6
CCc1nnc(NC(=O)c2ccc(S(=O)(=O)N(CCOC)CCOC)cc2)s1	2*	6.1	-102.1	1.2	1	x
O=C(NCCc1ccc2c(c1)OCO2)C1CCN(S(=O)(=O)c2ccc(Cl)cc2)CC1	1	-38.5	3.2	-0.5	1	20.4
